# Bioassay records as filed in PubChem.
# In the library only some 4% were active in any assay of this set; here they are far more common.
# Shn3 inh set2: Schnurri-3 reporter inhibition in Clone20 osteoblasts; Clone20 osteoblast Shn3 3'UTR firefly luciferase, 24 h; inhibition, % at 12.5 µM; 360,000 tested, 0.52% active; AID 588674;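 active = mean inhibition of at least 75% with every replicate also reaching 75%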
# PAX8 inh HTS: lowers PAX8-driven luciferase in RMG-I cells | RMG-I TPO-luciferase reporter, SteadyGlo, 24 h | inhibition, % at 12.6 µM | 360,000 tested, 1.2% active;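 active = mean replicate inhibition at least 60% with every replicate also reaching 60%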;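 note: luciferase light reporting Pax8 driven TPO promoter activity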
# Mdm2 MdmX PPI: human Mdm2/MdmX binding inhibition; inhibition, % at 8 µM; SaOS-2 split-luciferase Mdm2/MdmX complementation, luminescence; O15151+Q00987; 330,000 tested, 3% active;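 active = inhibition of at least 50% at 8 µM in the primary screen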
# Gli-Sufu block: blocks Gli-Sufu signaling in a luciferase reporter; Sufu-KO-LIGHT fibroblasts, Gli luciferase reporter luminescence; inhibition, % at 5 µM; 340,000 tested, 0.74% active;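 active = inhibition above about 55%, limit read from the data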
# CSC inhib: blocks cancer stem cells; AID 2717; 300,000 tested, 1.1% active; inhibition, % at 7.5 µM; cancer stem cell-like cells viability, luminescence; in the data active = inhibition above about 75%; tested in HMLE shEcad cells
# Beta cell apopt: beta cell apoptosis inhibition | 300,000 tested, 0.8% active | AID 435005 | INS-1E cytokine-induced death, ATP luminescence, 48 h; percent of positive-control rescue, neutral wells zero | protection from apoptosis, % (no concentration beside the values);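 active = Every replicate reaches about 75%, or at least half do and their mean reaches it too, limit read from the data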;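 note: higher means more ATP so stronger rescue from cytokine killing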
# Mdm2 MdmX conf: human Mdm2/MdmX binding inhibition, confirmed; luminescent assay; shares compounds with Mdm2 MdmX PPI; inhibition, % at 8 µM; 10,000 tested, 55% active; in the data active = inhibition above about 40%
# FLuc counter: inhibits full-length luciferase, flagging false Mdm2/MdmX hits. shares compounds with Mdm2 MdmX PPI. SaOS-2 full-length luciferase counterscreen, luminescence. inhibition, % at 8 µM. 6,200 tested, 77% active. AID 504607;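 active = mean inhibition at 8 µM reaching about 37%, which flags the compound as non-specific, limit read from the data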;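 note: p53-null SaOS-2 cells with luciferase driven by a doxycycline-inducible promoter; compound on cells about two nights before reading with doxycycline added after day one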
# A number is an active result; i = inactive; nt = no result given.
SMILES,Shn3 inh set2,PAX8 inh HTS,Mdm2 MdmX PPI,Gli-Sufu block,CSC inhib,Beta cell apopt,Mdm2 MdmX conf,others
CC(=O)N1CCC(=NNC(=O)c2cc3ccccc3cc2O)CC1,i,i,61.8,i,i,i,50.8,FLuc counter=58.3
COc1ccc(NC(=O)N(C)C[C@H]2Oc3cc(-c4cccc(C(=O)N(C)C)c4)ccc3S(=O)(=O)N([C@@H](C)CO)C[C@H]2C)cc1,nt,i,nt,nt,nt,nt,nt,
COc1ccc2c3c(n(C)c2c1)[C@@H](CO)N(C(=O)CC1CC1)CC31CCN(C(=O)C2CC2)CC1,nt,i,nt,nt,nt,nt,nt,
C=CC[C@@H](CC(=O)N[C@@H](CO)Cc1ccccc1)C(=O)N[C@@H](COC(=O)[C@@H](CC=C)Cc1ccc(F)cc1)Cc1c[nH]c2ccccc12,i,i,i,i,i,i,nt,
O=C(NCc1ccc(F)cc1)[C@@H]1[C@@H](CO)[C@@H]2Cn3c(cccc3=O)[C@@H]2N1C(=O)C1CC1,nt,i,nt,nt,nt,nt,nt,
CCN1[C@@H]2Cn3c(ccc(-c4ccncc4)c3=O)[C@H]1[C@@H](C(=O)NCc1ccccc1)[C@@H]2CO,nt,i,nt,nt,nt,nt,nt,
CC/C(=C(/CC)c1ccc(O)cc1)c1ccc(O)cc1,i,i,54,i,i,i,48,FLuc counter=53
O=C(c1ccc2c(=O)n3c(nc2c1)CCCCC3)N1CCN(C(c2ccccc2)c2ccccc2)CC1,i,nt,63.1,i,i,i,i,
COC(=O)[C@@]1(Cc2ccc(F)cc2)[C@H]2c3cc(C(=O)N(C)C)n(CCc4ccc(OC)c(Br)c4)c3C[C@H]2CN1C(=O)c1ccccc1,i,i,67,i,i,i,i,
O=C(CSc1nc2ccccc2c(=O)n1CCCN1CCOCC1)Nc1ccc(F)c(Cl)c1,i,i,52.4,i,i,i,i,
O=C(C[C@@H]1CC[C@H]2[C@@H](COC[C@H](O)CN2Cc2nccs2)O1)N1CCC(Cc2ccccc2)CC1,nt,i,nt,nt,nt,nt,nt,
Cc1ccc(-c2cc(=O)[nH]c3ccccc23)cc1,i,nt,i,i,i,i,nt,
O=[N+]([O-])c1cccc(S(=O)(=O)Nc2nc3ccccc3nc2Nc2cccc(S(=O)(=O)N3CCCCC3)c2)c1,i,i,nt,i,nt,nt,nt,
O=C(C[C@H]1C[C@H]2c3cc(NC(=O)NC4CCCC4)ccc3O[C@H]2[C@H](CO)O1)NC1CCCC1,nt,i,nt,nt,nt,nt,nt,
Cc1ccc(OCCn2cc(C(=S)N3CCCC3)c3ccccc32)cc1C,i,nt,96,i,i,i,91,FLuc counter=54
Cc1cc(N)n2ncc(-c3ccc(Cl)cc3)c2n1,i,i,i,i,i,i,nt,
Cc1cc(NC(=S)NC(=O)c2ccccc2)ccc1-c1cc2ccccc2oc1=O,i,i,i,i,i,i,nt,
Cc1nn2c(COc3ccc(NC(=O)C(C)C)cc3)nnc2c2ccccc12,i,i,i,i,i,i,nt,
COc1ccc(C(NC(=O)c2c(F)c(F)c(F)c(F)c2F)c2ccccc2)cc1 (stereo unspecified),i,i,77,i,i,i,i,
Cn1ncc2c(Nc3ccccc3Cl)nc(Nc3ccccc3Cl)nc21,i,i,54,i,i,i,i,
Cc1ccc(Cl)cc1NC1=C/C(=N\S(=O)(=O)c2cccs2)c2ccccc2C1=O,97,104,81,i,101,111,100,FLuc counter=52
Cc1ccc(NC(=O)COc2ccc(/C=C3/SC(=Nc4ccccc4)N(Cc4cccnc4)C3=O)cc2)cc1,i,nt,51,i,i,i,i,
COc1ccc(C(CCNCc2ccc(N(C)C)cc2)c2ccccc2OC)cc1 (stereo unspecified),i,i,54,i,i,i,i,
COc1ccccc1CNC(=O)C[C@H]1CC[C@H]2[C@@H](COC[C@@H](O)CN2C(=O)Nc2ccc(Cl)cc2)O1,nt,i,nt,nt,nt,nt,nt,
N#C/C(=C\C=C\c1ccccc1[N+](=O)[O-])C(=O)NCc1ccccc1,i,65,97,i,i,i,66,FLuc counter=i
